Measurements reported in PubChem BioAssay (NCATS).
Values without a mark were called inactive. Results filed as inconclusive are left out. Where a call stands in place of a potency, no number is given. Active and inactive are the calls of the source. Calls come from the whole dose curve; as a rule, active = well fitted curve in the direction sought with a large enough effect; inconclusive = small, poorly fitted or top-dose-only effect, or another doubt; inactive = no such curve, though single readings can be large; an effect the other way counts as inactive or inconclusive. Where a SMILES comes first, the peptide text is derived from it. The star is where a group is joined. AMC = Cc1cc(=O)oc2cc(N*)ccc12; Cbz = O=C(OCc1ccccc1)*; Hexanoyl = CCCCCC(=O)*

Legend:
[1] = biological target: Glutathione peroxidase 1 (Homo sapiens) (UniProt P07203); test: Primary qHTS Assay for Inhibitors of Recombinant Selenoprotein Glutathione Peroxidase 1 (GPX1) (AID 1845191); details: recombinant GPX1, GR-coupled NADPH fluorescence, 15 min; series mostly up to 27.7 µM; note: nearly all actives have a fitted effect of over 65% in size; note: potency is the fitted concentration of half-maximal effect
Chain of Glutathione peroxidase 1 (Homo sapiens) (P07203 whole entry, looked up): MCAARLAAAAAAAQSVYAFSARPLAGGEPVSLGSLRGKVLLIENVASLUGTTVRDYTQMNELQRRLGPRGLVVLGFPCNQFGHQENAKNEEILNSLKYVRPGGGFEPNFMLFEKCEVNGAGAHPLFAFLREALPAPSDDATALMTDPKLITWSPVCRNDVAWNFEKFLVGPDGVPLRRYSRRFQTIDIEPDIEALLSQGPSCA
Summary of the method: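 NADPH consumption tracked by fluorescence at 340/450 nm between t=0 and t=15 min, room temperature. Final mix: 10 nM GPX1, 100 nM glutathione reductase, 1 mM GSH, 0.5 mM NADPH, 0.5 mM cumene hydroperoxide, 0.01% BSA; 30 min compound–enzyme preincubation.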

[2] = biological target: Phospholipid hydroperoxide glutathione peroxidase GPX4 (Homo sapiens) (UniProt P36969); test: Primary qHTS Assay for Inhibitors of Recombinant Selenoprotein Glutathione Peroxidase 4 (GPX4) (AID 1845192); details: recombinant GPX4, GR-coupled NADPH fluorescence, 15 min; series mostly up to 27.8 µM; note: nearly all actives have a fitted effect of over 65% in size; note: potency is the fitted concentration of half-maximal effect
Chain of Phospholipid hydroperoxide glutathione peroxidase GPX4 (Homo sapiens) (P36969 whole entry, looked up): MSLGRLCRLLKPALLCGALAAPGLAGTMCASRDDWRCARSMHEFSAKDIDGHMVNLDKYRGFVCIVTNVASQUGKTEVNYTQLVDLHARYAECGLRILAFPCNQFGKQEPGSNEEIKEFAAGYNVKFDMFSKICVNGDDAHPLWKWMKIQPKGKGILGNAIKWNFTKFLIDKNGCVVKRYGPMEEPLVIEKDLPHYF
Summary of the method: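 NADPH consumption followed by fluorescence at 340/450 nm, t=0 and after 15 min at room temperature. Reaction started with cumene hydroperoxide (0.5 mM final) after 30 min compound–GPX4 preincubation; final 200 nM GPX4, 100 nM GR, 1 mM GSH, 0.5 mM NADPH.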

[3] = biological target: Luciferin 4-monooxygenase (Photinus pyralis) (UniProt P08659); test: Primary firefly luciferase (FLuc) qHTS assay for identification of artifact compounds. (AID 1845220); details: purified firefly luciferase, luminescence, 5 min; series mostly up to 54.1 µM; note: nearly all actives have a fitted effect of over 60% in size
Summary of the method: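 Cell-free, 1536-well qHTS. Buffer pH 7.6 with 0.01% Tween-20 and 0.05% BSA; 10 uM D-luciferin, 10 uM ATP; 10 nM P. pyralis luciferase; luminescence after 5 min.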

[4] = Primary fluorescence-based thiol-reactive (MSTI) qHTS assay for identification of artifact compounds. (AID 1845221); details: MSTI thiol-reactivity probe, 1 h; series mostly up to 53.8 µM; note: nearly all actives have a fitted effect of over 65% in size; note: potency is the fitted concentration of half-maximal effect;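 for activity change, negative = thiol reactive: thiol-reactive compounds lower the probe fluorescence signal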
Summary of the method: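 First, 4 uM MSTI in 2% DMSO/PBS pH 7.4 was dispensed; next, compounds were added; then plates sat 1 h at room temperature without light. Finally, emission at 598 nm was recorded.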

[5] = test system: Nanoluciferase (engineered Oplophorus gracilirostris luciferase); test: Primary Nanoluciferase (NLuc) qHTS assay for identification of artifact compounds. (AID 1845222); details: NLuc-conditioned medium, Nano-Glo luminescence, 5 min; series mostly up to 54.1 µM
Summary of the method: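 Compounds are pinned into diluted (1:55) conditioned medium of NLuc-expressing S16 cells and held 15 min at room temperature protected from light. Nano-Glo substrate follows, and luminescence is read 5 min later.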

Row | SMILES | Potency [1] | Potency [2] | Potency [3] | Potency [4] | Potency [5] | outcome [3] | activity change, negative = thiol reactive [4] | activity, negative = inhibition [5]
1 | C=CC1(C)CC2CCC3C(C)(C(=O)O)CCCC3(C)C2=CC1=O (stereo not given) | inactive | inactive | inactive | inactive | inactive |  |  | 
2 | C[C@@H]1O[C@@H](O[C@H]2[C@H](O[C@H]3[C@H](O[C@H]4CC[C@@]5(C)C(CC[C@]6(C)C5CC=C5[C@@H]7CC(C)(C)CC(=O)[C@]7(C)CC[C@]56C)[C@@]4(C)CO)O[C@H](C(=O)O)[C@@H](O)[C@@H]3O)O[C@H](CO)[C@H](O)[C@@H]2O)[C@H](O)[C@H](O)[C@H]1O (stereo not given in full) | inactive | inactive |  |  |  | inactive [at 11.6 µM] | 40% [at 11.5 µM] | -0.78% [at 11.6 µM]
3 | CC(C)CC(c1c(O)c(C=O)c(O)c(C=O)c1O)C1CCC(C)(O)C2CC(C(C)(C)O)CCC12C (stereo not given) | inactive | inactive | inactive | 4.12 µM (active) | inactive |  |  | 
4 | C=C(C)C1CCC2(C(=O)OC3OC(COC4OC(CO)C(O)C(O)C4O)C(OC4OC(C)C(O)C(O)C4O)C(O)C3O)CCC3(C(=O)O)C(CCC4C5(C)CCC(=O)C(C)(C)C5CCC43C)C12 (stereo not given) | inactive | inactive |  |  |  | inactive [at 11.6 µM] | 183% [at 11.5 µM] | 3.95% [at 11.6 µM]
5 | Cn1cc(CCn2cnc(-c3cnn(C)c3)c2-c2ccc(C#N)cc2)cn1 | inactive | inactive | inactive | inactive | inactive |  |  | 
6 | COc1ccc(CC(NC(C)=O)C(=O)O)cc1 (stereo not given) | inactive | inactive | inactive | 4.74 µM (active) | inactive |  |  | 
7 | CCCc1[nH]nc2c1C(c1cc(Cl)cc(Cl)c1O)C(C#N)=C(N)O2 (stereo not given) | inactive | inactive | inactive | inactive | inactive |  |  | 
8 | CC(C)(O)C1CCC2(C)CCCC(C)(O)C2C1 (stereo not given) | inactive | inactive | inactive | inactive | inactive |  |  | 
9 | O=C(O)CC/C=C\C[C@H]1CO[C@@H](c2ccccc2Cl)O[C@H]1c1ccccc1O | inactive | inactive | inactive | inactive | inactive |  |  | 
10 | C=C(COC(=O)C(C)C)C1Oc2cc(C(C)=O)ccc2C1OC(=O)C(C)C (stereo not given) | inactive | inactive | inactive | inactive | inactive |  |  | 
11 | Cc1cc(=O)oc2cc(NC(=O)[C@H](CCC(=O)O)NC(=O)[C@H](CC(C)C)NC(=O)[C@H](CC(C)C)NC(=O)OCc3ccccc3)ccc12 (Cbz-Leu-Leu-Glu-{AMC}) | 22.7 µM (active) | 22.7 µM (active) | inactive | inactive | inactive |  |  | 
12 | Nc1nc2c(nc(Sc3ccc(Cl)cc3)n2[C@@H]2O[C@@H]3COP(=O)(O)O[C@H]3[C@H]2O)c(=O)[nH]1 | inactive | inactive | inactive | inactive | inactive |  |  | 
13 | C/C=C/C=C/C(=O)OC1CC/C=C/C(O)C(O)C(CCC)OC1=O (stereo not given) | inactive | inactive | inactive | inactive | inactive |  |  | 
14 | CN1C(=O)N(c2cc(Cl)cc(Cl)c2)C(=O)[C@@]1(C)Cc1ccc(Br)cc1 | inactive | inactive | inactive | inactive | inactive |  |  | 
15 | C=C(C)[C@@]1(O)C[C@@]2(C)C(=CC1=O)CC[C@@H](O)[C@@H]2C | inactive | inactive | inactive | inactive | inactive |  |  | 
16 | OC[C@H]1O[C@@H](Oc2cc(O)cc(-c3cc4ccc(O[C@@H]5O[C@H](CO)[C@@H](O)[C@H](O)[C@H]5O)cc4o3)c2)[C@H](O)[C@@H](O)[C@@H]1O | inactive | inactive | inactive | 10.3 µM (active) | inactive |  |  | 
17 | CN(C)C(=O)C(O)C(Cc1ccccc1)NC(=O)c1cc2cc(Cl)ccc2[nH]1 (stereo not given) | inactive | inactive | inactive | inactive | inactive |  |  | 
18 | CCCCCC(=O)N1CCC[C@H]1C(=O)N[C@@H](Cc1ccc(O)cc1)C(=O)OC (Hexanoyl-Pro-Tyr-OMe) | inactive | inactive | inactive | inactive | inactive |  |  | 
19 | CC1=C[C@H]2[C@@H](CC1=O)[C@H](C)C[C@H](O)[C@H]2C(C)C | inactive | inactive | inactive | inactive | inactive |  |  | 
20 | CC1(C)CC[C@]2(C(=O)O[C@@H]3O[C@H](CO[C@@H]4O[C@H](CO)[C@@H](O)[C@H](O)[C@H]4O)[C@@H](O)[C@H](O[C@@H]4O[C@H](CO)[C@@H](O)[C@H](O)[C@H]4O)[C@H]3O)CC[C@]3(C)C(=CCC4[C@@]5(C)CC[C@H](O[C@@H]6OC[C@@H](O)[C@H](O)[C@H]6O)[C@@](C)(C(=O)O)C5CC[C@]43C)[C@@H]2C1 (stereo not given in full) | inactive | inactive |  |  |  | inactive [at 11.6 µM] | 183% [at 11.5 µM] | 1.63% [at 11.6 µM]
